Measurements taken from PubChem BioAssay.

What was measured:
[1] = system: Human papillomavirus type 1a protein E7 (residues 44-93); test: HPV1a E7 fragment binders on microarrays, primary screen, biochemical, small-molecule microarray, residues 44-93, 635 nm fluorescence (AID 1108); settings: small-molecule microarray binding, fluorescence 635 nm; higher = more signal;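 note: E7 fragment applied at 1 µg/mL in TBST for 1 h at 4 C; score combines spot fluorescence with its signal to noise ratio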
[2] = modulators of HCV replicon luciferase signal, primary screen, HCV replication inhibitor project, Huh7 cells, luciferase reporter (AID 1109); settings: 48 h, higher = more signal;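 note: huh7 hepatoma cells harbouring a luciferase neomycin HCV replicon reporter; luciferase luminescence as measure of HCV replicon replication; test concentration not given here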
[3] = target: Left-right determination factor 2 (Homo sapiens) (UniProt O00292); test: LEFTY2 binders on small-molecule microarrays, primary screen, biochemical, small-molecule microarray, 635 nm fluorescence scan (AID 1110); settings: LEFTY2 binding, higher = more signal
Sequence of Left-right determination factor 2 (Homo sapiens) (O00292 whole entry, looked up): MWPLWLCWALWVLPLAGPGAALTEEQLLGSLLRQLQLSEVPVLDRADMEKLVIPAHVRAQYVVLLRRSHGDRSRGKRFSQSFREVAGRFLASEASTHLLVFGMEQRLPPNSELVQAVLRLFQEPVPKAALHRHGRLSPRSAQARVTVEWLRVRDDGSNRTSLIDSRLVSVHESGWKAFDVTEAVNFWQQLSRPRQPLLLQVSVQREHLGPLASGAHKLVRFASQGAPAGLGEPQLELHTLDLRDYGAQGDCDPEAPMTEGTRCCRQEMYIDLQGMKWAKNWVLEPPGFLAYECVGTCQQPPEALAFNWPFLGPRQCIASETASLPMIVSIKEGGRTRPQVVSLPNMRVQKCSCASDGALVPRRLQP

[4] = target: Calmodulin-1 (Homo sapiens) (UniProt P0DP23); test: CALM1 binders on microarrays, EGTA buffer, profiling panel, biochemical, small-molecule microarray, Cy5-labelled CALM1 (AID 1111); settings: Cy5-CALM1 binding fluorescence, higher = more signal;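 note: labelled calmodulin applied in Tris saline Tween buffer holding calcium plus EGTA and DTT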
[5] = target: Calmodulin-1 (Homo sapiens) (UniProt P0DP23); test: calcium-bound CALM1 binders on microarrays, profiling panel, artefact control for SMM control-protein annotation, biochemical, small-molecule microarray, Cy5-labelled CALM1, plus calcium (AID 1112); settings: Cy5-CALM1 binding fluorescence, higher = more signal;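 note: score merges spot fluorescence with signal to noise from triplicate slides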
[6] = small-molecule microarray binders of probe aWnt5a, primary screen, biochemical, biotinylated probe, 635/667 nm fluorescence (AID 1113); settings: higher = more signal;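 note: score merges 667 nm fluorescence intensity with signal-to-noise per printed feature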
[7] = small-molecule microarray binders of probe aShh, primary screen, biochemical, biotinylated probe, 635/667 nm fluorescence (AID 1114); settings: higher = more signal;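 note: probe is biotin-labelled aShh protein from a stem cell growth factor screen; measures binding of labelled protein to compounds printed on the slide; score merges feature fluorescence at 667 nm with signal-to-noise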
[8] = small-molecule microarray binders of probe aNog, primary screen, biochemical, biotinylated probe, 635/667 nm fluorescence (AID 1115); settings: higher = more signal;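 note: probe is biotinylated aNog protein used at 0.15 µg/mL for 1 h at 4 C; z-score combines 667 nm fluorescence of each spot with its signal to noise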
[9] = target: Torsin-1A-interacting protein 1 (Homo sapiens) (UniProt Q5JTV8); test: LAP1 binders from COS7 cell lysate, primary screen, small-molecule microarray, 635/667 nm fluorescence (AID 1116); settings: COS7-hLAP1 lysate binding, 635 nm fluorescence, higher = more signal
Sequence of Torsin-1A-interacting protein 1 (Homo sapiens) (Q5JTV8 whole entry, looked up): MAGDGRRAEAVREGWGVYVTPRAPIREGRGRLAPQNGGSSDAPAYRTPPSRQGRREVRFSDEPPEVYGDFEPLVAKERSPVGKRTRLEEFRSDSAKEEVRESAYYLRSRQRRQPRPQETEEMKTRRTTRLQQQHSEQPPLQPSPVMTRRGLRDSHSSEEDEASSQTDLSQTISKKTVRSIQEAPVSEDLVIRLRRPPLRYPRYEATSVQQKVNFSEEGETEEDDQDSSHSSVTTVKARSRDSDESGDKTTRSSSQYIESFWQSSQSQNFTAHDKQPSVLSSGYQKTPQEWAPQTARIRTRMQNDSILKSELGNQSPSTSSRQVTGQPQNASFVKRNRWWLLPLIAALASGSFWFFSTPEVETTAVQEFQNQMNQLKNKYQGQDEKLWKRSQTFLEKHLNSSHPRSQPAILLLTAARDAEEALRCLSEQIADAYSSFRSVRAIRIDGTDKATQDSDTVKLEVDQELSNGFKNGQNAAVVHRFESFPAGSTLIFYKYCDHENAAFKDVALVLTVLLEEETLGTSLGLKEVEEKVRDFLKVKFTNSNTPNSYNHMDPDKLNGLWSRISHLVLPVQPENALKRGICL

[10] = target: Alpha-bungarotoxin (Bungarus multicinctus) (UniProt P60615); test: alpha-bungarotoxin binders on microarray, profiling panel, artefact control for SMM control protein annotation, biochemical, small-molecule microarray, Alexa647 label, 635/667 nm fluorescence (AID 1117); settings: alpha-BTX-A647 binding fluorescence, higher = more signal
Sequence of Alpha-bungarotoxin (Bungarus multicinctus) (P60615 whole entry, looked up): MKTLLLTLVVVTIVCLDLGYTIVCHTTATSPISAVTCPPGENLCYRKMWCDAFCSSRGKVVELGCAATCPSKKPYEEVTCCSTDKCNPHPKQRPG

Row | Structure (SMILES) | composite z-score [1] | z-score [2] | composite z-score [3] | composite z-score [4] | composite z-score [5] | composite z-score [6] | composite z-score [7] | composite z-score [8] | composite z-score [9] | composite z-score [10]
1 | CC(CCC(=O)OC[C@H]1O[C@H](C#Cc2ccccc2)C=C[C@@H]1Oc1ccc(C)cc1)=NOC[C@@H](O)[C@H]1O[C@@H]2OC(C)(C)O[C@@H]2[C@H]1O | -0.263 | -1.13 | -0.15 | -0.873 | 0.0923 | -0.18 | -0.439 | -0.118 | 0.416 | -0.469
2 | COCCOC(=O)N1C(=O)[C@@]2(c3ccccc31)[C@H](C(N)=O)[C@H]1C(=O)O[C@H](c3ccccc3)[C@H](c3ccccc3)N1[C@@H]2c1ccccc1OCCO | 1.32 | -2.2 | 0.565 | 2.3 | 0.668 | -0.0118 | -0.0035 | 0.162 | 4.3 | 2.62
3 | CCOC(=O)[C@H](Cc1ccccc1)NC(=O)CCC1CC(OC(=O)NCc2ccc3c(c2)OCO3)CC2(CCCC(COC(=O)NCc3ccccc3)O2)O1 (stereo not given in full) | 1.33 | -1.08 | 0.619 | 0.351 | -0.298 | -0.128 | -0.0793 | 0.041 | 0.183 | 0.463
4 | CC1CC/C=C\[C@H]2OC34C=CCN(Cn5nnc6ccccc65)C(=O)[C@H]3N(CCO)C(=O)[C@@H]4C2C(=O)O1 (stereo not given in full) | -0.487 | -0.505 | -0.28 | -0.614 | 0.383 | -0.147 | -0.291 | -0.256 | 2 | -0.118
5 | CC(C)C[C@@H]1NC(=O)[C@H]2C[C@@H](C(=O)O)[C@@H](c3ccc(O)cc3)N2C1=O | 0.635 | 3.51 | 0.0945 | -0.187 | 0.131 | -0.0704 | 0.0611 | -0.144 | 0.588 | 2.19
6 | COC(=O)C1=C(C)[C@@H](O)[C@@H](C)[C@H](c2c(OC)c(OC)c(C)c(OC)c2OC)O1 | -0.685 | -0.566 | 0.494 | -0.628 | -0.787 | -0.171 | -0.0011 | -0.135 | 0.272 | 0.138
7 | O=C1O[C@@H](c2ccccc2)[C@@H](c2ccccc2)N2[C@@H](c3ccc(OCCO)cc3)[C@]3(C(=O)Nc4ccc(C#CCCO)cc43)[C@@H](C(=O)N3CCCCCCC3)[C@H]12 | -0.516 | -0.777 | 1.07 | 2.62 | 1.06 | 0.935 | 2.18 | 2.81 | 4.07 | 2.78
8 | CO[C@H]([C@@H](C)[C@H](OC)c1ccccc1)[C@H](C)[C@@H](OC)[C@H](C)C(C)=O | -0.431 | 1.14 | 0.402 | -1.1 | -0.0474 | 0.0101 | -0.367 | -0.0286 | -0.482 | -0.847
9 | C=CCN1C(=O)[C@]2(O[C@H](CCn3cc(CCO)nn3)[C@@H]([Si](C)(C)c3ccc(OC)cc3)[C@@H]2C)c2cc(N3CCOC3=O)ccc21 | 1.07 | -3.46 | -0.264 | 0.504 | -0.463 | -0.0403 | -0.0356 | -0.0841 | 1.52 | 0.465
10 | O=C1[C@H]2[C@H]3[C@H](O)[C@H](O)CC(=NOCc4ccccc4)[C@@H]3CC[C@H]2C(=O)N1C1CCCCC1 | 0.422 | -1.11 | -0.102 | -0.161 | -0.408 | -0.206 | -0.265 | -0.169 | 0.467 | -0.0059
11 | Cc1ccc(C2CC=C(C(=O)O)CN2S(=O)(=O)c2ccc(C)cc2)cc1 (stereo not given) | 1.35 | 0.602 | -0.403 | 0.189 | 0.15 | 0.0018 | -0.271 | 0.241 | 0.743 | 0.802
12 | CCOC(=O)CCN1C(=O)[C@H]2[C@H]3[C@H](O)C=CC(=O)[C@@H]3CC[C@H]2C1=O | -0.219 | 0.158 | 0.61 | -0.0738 | -0.583 | -0.202 | -0.262 | -0.147 | 0.174 | 0.335
13 | COc1ccc(-c2nc3c(c4c2C[C@H](C)OC4)CN(CCC(C)C)CC3)cc1 | 1.35 | -0.257 | 0.6 | 0.518 | 0.038 | -0.0239 | 0.123 | -0.131 | 0.269 | 0.615
14 | N#Cc1ccc(NN2C(C(O)c3cc(C(F)(F)F)cc(C(F)(F)F)c3)C=CC3C(=O)N(c4ccccc4)C(=O)C32)cc1 (stereo not given) | 1.39 | -1.99 | 0.224 | 2.44 | 0.892 | -0.0009 | 0.0326 | -0.753 | 1.73 | 0.692
15 | COC(=O)[C@@]1(Cc2ccc(F)cc2)[C@H]2c3cc(C(=O)N(C)C)n(Cc4ccc(OC)c(OC)c4)c3C[C@H]2CN1C(=O)c1ccccc1 | 0.0897 | -1.44 | -0.137 | 0.482 | 0.0167 | 0.0833 | 0.299 | 0.338 | 0.0894 | 0.0611
16 | COCCCNC(=O)[C@]1(CCC(=O)OC(C)(C)C)N=C(c2ccc(OCCCO)cc2)O[C@@H]1c1ccccc1N=[N+]=[N-] | 1.45 | 0.971 | 0.197 | 1.88 | 0.671 | 0.183 | 0.0948 | 1.56 | 1.21 | 1.64
17 | CCCNC(=O)[C@@H]1c2ccccc2C(=O)N(c2ccc(C)cn2)[C@H]1c1ccc(CO)cc1 | -1.05 | 0.0924 | -0.181 | -0.769 | -0.462 | -0.238 | -0.0155 | -0.434 | 0.185 | 0.4
